Results reported in article PMC12136788.
Numbering of substitutions follows the chain as printed. In all, about 24,000 sequences were measured (“enrichment r”: median about 0.99, highest 2% from about 3.7 on). This is one part of a sample in which the highest values are shown more often than they occur.

T1: UNK ZnF1-3 (human, UniProt Q9C0B0 31-174)
T1 sequence: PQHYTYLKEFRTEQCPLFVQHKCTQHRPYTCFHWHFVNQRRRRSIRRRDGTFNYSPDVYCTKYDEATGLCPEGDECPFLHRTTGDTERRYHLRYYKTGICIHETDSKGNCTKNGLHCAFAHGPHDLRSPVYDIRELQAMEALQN

B1: chr7:56126341:56126342:+_ENSG00000146731_ENST00000540286|hu_mus|hu_hu_hu_mus_True|8_78 (ssRNA)
RNA: GGGAGUUCUACAGUCCGACGAUCCAUGUUUCUCCUCUUGGCUCUGCGCAGAGCUACUAUGCCUUCUUUCGCAAGGGCAUCUAAGGAAAAGGGGUCAAUCCCCUUUUGAUUAAUAACGACAAAUCCUUUAUCUGAAUCACCACACAACAGAGGAUUGAGCAUCA
B2: chr7:90019490:90019491:+_ENSMUSG00000057706_ENSMUST00000082237|mus_mus|FALSE|FALSE (ssRNA)
RNA: GGGAGUUCUACAGUCCGACGAUCUCCGUCACAAUCGUGUGAUUAUUAAAAUAAUACAGUGUUCUUUGCCAUAAGGCCAUACUAAAAAUAAAAAGAUUUAACCCAGCUACAAAAAAGUUCACUGAACUUAAAUUAAAAUACUUGCAACAGAGGAUUGAGCAUCA
B3: chr7:90019433:90019434:+_ENSMUSG00000057706_ENSMUST00000082237|mus_hu|mus_mus_mus_hu_True|78_98 (ssRNA)
RNA: GGGAGUUCUACAGUCCGACGAUCAAAUAAUACAGUGUCUUUGCCAUUAAGGCCAUAUAAAAAUAAAAAGAUUUAACCCAGCUACAAAAAAGUUCACUGAACUUAAAUUAAAAUACUUGUAAACAUCUUUGCAAUAUGAAAUAUCAACAGAGGAUUGAGCAUCA
B4: chr7:90019433:90019434:+_ENSMUSG00000057706_ENSMUST00000082237|mus_hu|motif|central (ssRNA)
RNA: B3 RNA with C38U, U39C, G42U, C43G, A45C, U46A, U57C, A58U, U82G, A83G
B5: chr4:107545374:107545375:+_ENSMUSG00000028613_ENSMUST00000106731|mus_hu|FALSE|FALSE (ssRNA)
RNA: GGGAGUUCUACAGUCCGACGAUCUGAUGGAUAGCCACAAAGCAUAAUCAUCUUAUUUACAAAAAACAAAUGCCCCAAAACCUAAAAAAGCCCCCCCAGCAACCAAACAUCUUCUGUAAAUAUAGUUUUUAAAUGAUGAGUAAGCAACAGAGGAUUGAGCAUCA
B6: chr18:43483763:43483764:-_ENSMUSG00000024501_ENSMUST00000121805|mus_hu|FALSE|FALSE (ssRNA)
RNA: GGGAGUUCUACAGUCCGACGAUCGCAGACUCUUUUACCUUAGUGGCCUGUCUGAUUGCAUGCAUGUAAAUGGGGGGAGGGGAGUCAAACAAAUCAAGGCUAUGCAUAAACAGAAAACAAAGCAAUAUUCGUAAAGCUAGGCAACAACAGAGGAUUGAGCAUCA
B7: chr16:2758876:2758877:+_ENSG00000167977_ENST00000301738|hu_hu|FALSE|FALSE (ssRNA)
RNA: GGGAGUUCUACAGUCCGACGAUCAAUUUUAGUGAAUUAAGUCUUAAUAUCUUUAAAUUAAAAAAACCACAAGCCUAUCUACUAUGUCAAGGUCAAAAAUCAAACAACGCUAAGCGGCCAGCAGCUCCCCAGAGAGGAUGCCCACAACAGAGGAUUGAGCAUCA
B8: chr18:43483763:43483764:-_ENSMUSG00000024501_ENSMUST00000121805|mus_mus|FALSE|FALSE (ssRNA)
RNA: GGGAGUUCUACAGUCCGACGAUCUGCAGAAUCUACCUUAGUGGCCUGUCUGAUCGCAUGCAUGUAAGUGGGGGUGGGGUGGGGGUGGGGUUCAAAGAAAUUGAGAGUAUGCAAAAACAGAAACCAAAGCAAUUCAUAAAGCUACAACAGAGGAUUGAGCAUCA
B9: 62932219_62936930_2744_CDS_ENSG00000061987_ENST00000546600|human|control|control (ssRNA)
RNA: GGGAGUUCUACAGUCCGACGAUCCAUAUUAACUAAACCAGUUUCUAACAAUUUGGCAACAGCAAAAAGAGAUGGUUCCUUAUUAUUUCCAUAGGCCAUAUCCAUUGCUUCUAGAGACAAGGAGCAAAGUGCAUUUAUUAAAUGCAACAGAGGAUUGAGCAUCA
B10: chr1:10192443:10192444:+_ENSG00000130939_ENST00000377157|hu_hu|FALSE|FALSE (ssRNA)
RNA: GGGAGUUCUACAGUCCGACGAUCGACAGCCGCCAUGUAACUGAGAGCAGCCUCACGGGUUUCGCCAUUUAACAAAAUACUAUGCAGAAUCUUAAAAAGCUCUUGCCUUCCGAGCUCUAAGUAAUGCUGCAAUGAUUGGCUAACCAACAGAGGAUUGAGCAUCA
B11: 160625162_160625282_3606_3pUTR_ENSG00000136536_ENST00000259050|human|control|control (ssRNA)
RNA: GGGAGUUCUACAGUCCGACGAUCAAAACUACCACCCUUAAAUUUUAUAUUUUUGCUUUAAGACAGACAAUGCAAAGGUAACUGGCAAGAGGUGAGCAAAUGUUUUAGAACAUUUAUAUUAUUGCUUAAAAUGAGAUUUGAAAUCAACAGAGGAUUGAGCAUCA
B12: chr14:78183846:78183847:+_ENSG00000119705_ENST00000557342|hu_hu|hu_hu_hu_mus_False|18_98 (ssRNA)
RNA: GGGAGUUCUACAGUCCGACGAUCUCUCAGAAAUCUUUCUUUCUUUUAUGUUUGAGCUCCGUGCAAAGCCUUUGCUCUUUGAGCUUGAACGUGGAUCUAUGGGAGGGAAAGCACUGUAUUUUCCUGUAAUUUUUUUUUUAAAGACAACAGAGGAUUGAGCAUCA
B13: chr7:135123436:135123437:+_ENSMUSG00000030795_ENSMUST00000077609|mus_mus|FALSE|FALSE (ssRNA)
RNA: GGGAGUUCUACAGUCCGACGAUCGCCUCCGCGACCAUUUCCACCACCCCGAUUGAAGUCAGCUCGGCGGGUAGCAAAUGAAACUUUAAUAGGAUUCCCAGAGAAUUCUUUACCAUCAAACCAGUCGAUAGCUGCUUUAGCAGACAACAGAGGAUUGAGCAUCA
B14: 18916218_18916338_822_CDS_ENSMUSG00000020160_ENSMUST00000068264|mouse|control|control (ssRNA)
RNA: GGGAGUUCUACAGUCCGACGAUCGUGCGGGUACUGAUGCGAGUGCAGAGGAGGCCCGUGGUUCAGGUGGUGGACCGGUUGCAUGGACCUGGCUGCAUGCGGGUCCCCAUACAUCGUGGAGGGGAUGCCUACUCCAUCCAUACCCAACAGAGGAUUGAGCAUCA
B15: chr11:2981123:2981124:-_ENSG00000205531_ENST00000380542|hu_mus|FALSE|FALSE (ssRNA)
RNA: GGGAGUUCUACAGUCCGACGAUCCUUGUACGUUUUCGUCAGGACAGGAUUGGUGAAGUAGUCGUUGGGUUCAAAGUGAAACUCUAGCACAAAAGACAUAGGUUGUCCAGGGUCUGAAAACUUCACUUUAAUAUCCUGCAGAUGCAACAGAGGAUUGAGCAUCA

These binders were tested against T1, UNK ZnF1-3 (assay: nsRBNS (natural sequence RNA bind-n-seq); RBNS binding buffer (assumed for nsRBNS): 25 mM Tris pH 7.5, 150 mM KCl, 3 mM MgCl2, 0.01% Triton X-100, 500 ug/ml BSA, 20 U/ml SUPERase-In, 4 C; UNK is unkempt and MSI1 is Musashi-1; names of the RNAs are library labels; protein concentration not given here; high values mean tight binding).

Row | Binder | binding signal [enrichment R]
1 | B1 | 0.804
2 | B2 | 3.65
3 | B3 | 3.77
4 | B4 | 3.64
5 | B5 | 2.81
6 | B6 | 1.62
7 | B7 | 3.89
8 | B8 | 5.48
9 | B9 | 1.11
10 | B10 | 1.03
11 | B11 | 8.45
12 | B12 | 0.693
13 | B13 | 1.3
14 | B14 | 0.98
15 | B15 | 0.872
